Results reported in ChEMBL document CHEMBL1961873, “Compounds: GSK PKIS; Assays: Nanosyn kinase panel” (2012).

Tests used:
[1] = biological target: Calcium/calmodulin-dependent protein kinase type II subunit alpha (Homo sapiens) (UniProt Q9UQM7); conditions: at 1 µM;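 note: reported value is a mean percent inhibition of CAMK2A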
[2] = biological target: Calcium/calmodulin-dependent protein kinase type II subunit delta (Homo sapiens) (UniProt Q13557); conditions: at 0.1 µM
[3] = biological target: Calcium/calmodulin-dependent protein kinase type II subunit delta (Homo sapiens) (UniProt Q13557); conditions: at 1 µM
[4] = biological target: T1, Calcium/calmodulin-dependent protein kinase type IV (Homo sapiens) (UniProt Q16566); conditions: at 0.1 µM
T1 sequence (whole entry): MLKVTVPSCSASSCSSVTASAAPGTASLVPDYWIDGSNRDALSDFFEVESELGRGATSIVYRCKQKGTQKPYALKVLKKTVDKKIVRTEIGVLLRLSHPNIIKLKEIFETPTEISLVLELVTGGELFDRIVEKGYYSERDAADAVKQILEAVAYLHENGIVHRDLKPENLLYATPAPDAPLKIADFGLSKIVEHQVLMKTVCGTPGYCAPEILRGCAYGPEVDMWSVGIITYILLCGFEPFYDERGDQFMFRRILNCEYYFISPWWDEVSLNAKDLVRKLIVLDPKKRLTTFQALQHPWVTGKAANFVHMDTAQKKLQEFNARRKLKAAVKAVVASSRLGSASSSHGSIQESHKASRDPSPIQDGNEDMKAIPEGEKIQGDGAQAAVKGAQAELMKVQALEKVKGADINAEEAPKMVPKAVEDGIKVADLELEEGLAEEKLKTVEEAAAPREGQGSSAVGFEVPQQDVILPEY

[5] = biological target: T1, Calcium/calmodulin-dependent protein kinase type IV (Homo sapiens); conditions: at 1 µM
[6] = biological target: T2, Serine/threonine-protein kinase Chk1 (Homo sapiens) (UniProt O14757); conditions: at 0.1 µM
T2 sequence (whole entry): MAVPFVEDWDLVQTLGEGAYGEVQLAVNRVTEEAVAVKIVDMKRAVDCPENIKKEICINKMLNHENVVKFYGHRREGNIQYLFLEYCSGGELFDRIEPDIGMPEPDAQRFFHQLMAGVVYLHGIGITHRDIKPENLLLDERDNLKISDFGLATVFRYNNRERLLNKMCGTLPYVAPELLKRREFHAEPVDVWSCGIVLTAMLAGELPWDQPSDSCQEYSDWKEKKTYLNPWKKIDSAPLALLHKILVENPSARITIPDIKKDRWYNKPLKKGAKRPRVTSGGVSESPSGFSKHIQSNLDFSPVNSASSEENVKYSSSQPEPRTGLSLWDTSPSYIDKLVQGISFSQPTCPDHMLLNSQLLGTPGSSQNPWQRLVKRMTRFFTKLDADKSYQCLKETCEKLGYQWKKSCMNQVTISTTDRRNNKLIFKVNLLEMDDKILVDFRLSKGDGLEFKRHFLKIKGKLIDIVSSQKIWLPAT

[7] = biological target: T2, Serine/threonine-protein kinase Chk1 (Homo sapiens); conditions: at 1 µM
[8] = biological target: Serine/threonine-protein kinase Chk2 (Homo sapiens) (UniProt O96017); conditions: at 0.1 µM
Serine/threonine-protein kinase Chk2 (Homo sapiens), sequence (O96017 whole entry): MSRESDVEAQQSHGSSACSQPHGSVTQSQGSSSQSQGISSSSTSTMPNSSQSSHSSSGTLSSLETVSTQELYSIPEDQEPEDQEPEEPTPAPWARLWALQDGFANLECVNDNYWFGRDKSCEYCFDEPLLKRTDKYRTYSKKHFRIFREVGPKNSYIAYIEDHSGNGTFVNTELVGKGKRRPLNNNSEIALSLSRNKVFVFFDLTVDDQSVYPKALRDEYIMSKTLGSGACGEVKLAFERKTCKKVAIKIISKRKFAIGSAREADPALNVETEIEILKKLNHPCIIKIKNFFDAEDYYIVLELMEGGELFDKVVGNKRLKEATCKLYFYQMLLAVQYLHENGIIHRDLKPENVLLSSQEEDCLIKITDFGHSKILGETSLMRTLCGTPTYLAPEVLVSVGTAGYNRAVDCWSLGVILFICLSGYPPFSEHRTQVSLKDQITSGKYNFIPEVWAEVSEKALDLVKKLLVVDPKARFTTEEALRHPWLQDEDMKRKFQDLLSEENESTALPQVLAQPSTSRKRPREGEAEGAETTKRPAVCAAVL

[9] = biological target: Serine/threonine-protein kinase Chk2 (Homo sapiens) (UniProt O96017); conditions: at 1 µM
[10] = biological target: Death-associated protein kinase 1 (Homo sapiens) (UniProt P53355); conditions: at 0.1 µM
Death-associated protein kinase 1 (Homo sapiens), sequence (P53355 whole entry, looked up): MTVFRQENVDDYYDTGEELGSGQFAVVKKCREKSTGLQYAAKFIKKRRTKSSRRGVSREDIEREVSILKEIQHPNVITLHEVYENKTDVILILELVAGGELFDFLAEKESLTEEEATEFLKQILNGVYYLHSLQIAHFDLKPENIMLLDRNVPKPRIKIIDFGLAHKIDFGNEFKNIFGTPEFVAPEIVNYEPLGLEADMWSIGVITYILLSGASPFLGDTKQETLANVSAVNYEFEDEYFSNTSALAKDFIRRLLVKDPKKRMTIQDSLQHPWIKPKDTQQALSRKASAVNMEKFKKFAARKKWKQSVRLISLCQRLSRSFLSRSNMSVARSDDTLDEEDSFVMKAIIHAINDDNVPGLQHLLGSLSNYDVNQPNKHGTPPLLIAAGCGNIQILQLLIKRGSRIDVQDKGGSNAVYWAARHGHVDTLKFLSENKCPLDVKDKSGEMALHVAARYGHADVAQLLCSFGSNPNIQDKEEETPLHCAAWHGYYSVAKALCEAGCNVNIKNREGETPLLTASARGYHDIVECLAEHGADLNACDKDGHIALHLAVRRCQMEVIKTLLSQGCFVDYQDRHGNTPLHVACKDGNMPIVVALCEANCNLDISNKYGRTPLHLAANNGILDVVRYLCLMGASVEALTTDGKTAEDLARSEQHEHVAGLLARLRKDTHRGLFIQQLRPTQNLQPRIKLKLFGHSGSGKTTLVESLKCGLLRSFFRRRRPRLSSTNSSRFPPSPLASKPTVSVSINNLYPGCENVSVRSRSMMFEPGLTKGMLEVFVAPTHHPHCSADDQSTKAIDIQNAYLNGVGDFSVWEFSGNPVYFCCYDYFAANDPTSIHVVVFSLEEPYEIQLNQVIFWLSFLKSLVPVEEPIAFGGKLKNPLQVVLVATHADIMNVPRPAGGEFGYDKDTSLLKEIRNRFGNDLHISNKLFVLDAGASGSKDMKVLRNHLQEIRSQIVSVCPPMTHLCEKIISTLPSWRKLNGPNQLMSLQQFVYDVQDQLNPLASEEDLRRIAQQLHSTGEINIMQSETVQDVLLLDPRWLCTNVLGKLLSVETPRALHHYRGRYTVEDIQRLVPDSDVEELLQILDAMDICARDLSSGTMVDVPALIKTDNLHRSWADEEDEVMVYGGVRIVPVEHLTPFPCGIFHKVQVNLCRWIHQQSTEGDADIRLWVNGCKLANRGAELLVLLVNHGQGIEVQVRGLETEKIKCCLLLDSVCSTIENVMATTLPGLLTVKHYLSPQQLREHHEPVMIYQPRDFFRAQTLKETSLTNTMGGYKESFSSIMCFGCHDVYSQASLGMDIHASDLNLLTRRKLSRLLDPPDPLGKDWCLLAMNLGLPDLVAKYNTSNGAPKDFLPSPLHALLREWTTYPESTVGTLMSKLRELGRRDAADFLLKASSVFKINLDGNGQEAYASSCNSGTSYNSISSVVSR

[11] = biological target: Death-associated protein kinase 1 (Homo sapiens) (UniProt P53355); conditions: at 1 µM
[12] = biological target: T3, Serine/threonine-protein kinase DCLK2 (Homo sapiens) (UniProt Q8N568); conditions: at 0.1 µM
T3 sequence (whole entry): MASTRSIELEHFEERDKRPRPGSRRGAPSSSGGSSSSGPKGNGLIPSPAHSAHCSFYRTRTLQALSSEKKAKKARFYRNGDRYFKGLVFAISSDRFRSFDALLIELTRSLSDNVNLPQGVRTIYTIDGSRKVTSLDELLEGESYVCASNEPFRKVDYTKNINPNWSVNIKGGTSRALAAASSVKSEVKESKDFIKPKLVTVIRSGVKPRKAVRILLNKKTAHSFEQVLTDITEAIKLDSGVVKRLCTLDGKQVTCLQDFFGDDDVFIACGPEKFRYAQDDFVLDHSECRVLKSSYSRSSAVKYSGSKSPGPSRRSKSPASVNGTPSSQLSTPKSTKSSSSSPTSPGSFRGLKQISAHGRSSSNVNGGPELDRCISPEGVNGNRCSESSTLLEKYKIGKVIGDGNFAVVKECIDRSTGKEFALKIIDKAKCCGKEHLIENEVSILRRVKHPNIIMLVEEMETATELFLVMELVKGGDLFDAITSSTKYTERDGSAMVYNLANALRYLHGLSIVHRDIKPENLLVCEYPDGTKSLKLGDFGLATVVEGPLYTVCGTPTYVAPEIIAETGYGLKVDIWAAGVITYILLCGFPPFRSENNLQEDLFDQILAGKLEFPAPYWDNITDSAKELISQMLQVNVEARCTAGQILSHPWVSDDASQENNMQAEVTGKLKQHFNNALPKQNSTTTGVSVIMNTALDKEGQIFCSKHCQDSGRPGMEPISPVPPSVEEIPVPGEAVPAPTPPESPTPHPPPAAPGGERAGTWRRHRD

[13] = biological target: T3, Serine/threonine-protein kinase DCLK2 (Homo sapiens); conditions: at 1 µM
[14] = biological target: MAP kinase-activated protein kinase 2 (Homo sapiens) (UniProt P49137); conditions: at 0.1 µM
MAP kinase-activated protein kinase 2 (Homo sapiens), sequence (P49137 whole entry, looked up): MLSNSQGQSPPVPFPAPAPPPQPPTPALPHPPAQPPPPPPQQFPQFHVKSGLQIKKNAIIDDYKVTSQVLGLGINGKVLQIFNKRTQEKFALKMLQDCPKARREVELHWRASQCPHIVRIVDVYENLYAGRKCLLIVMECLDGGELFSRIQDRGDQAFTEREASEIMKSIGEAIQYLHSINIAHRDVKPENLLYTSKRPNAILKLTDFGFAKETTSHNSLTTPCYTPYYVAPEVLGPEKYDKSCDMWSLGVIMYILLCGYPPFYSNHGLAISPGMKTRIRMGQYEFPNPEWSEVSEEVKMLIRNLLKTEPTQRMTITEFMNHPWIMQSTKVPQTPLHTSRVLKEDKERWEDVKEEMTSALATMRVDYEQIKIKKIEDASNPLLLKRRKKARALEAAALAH

[15] = biological target: MAP kinase-activated protein kinase 2 (Homo sapiens) (UniProt P49137); conditions: at 1 µM
[16] = biological target: MAP kinase-activated protein kinase 3 (Homo sapiens) (UniProt Q16644); conditions: at 0.1 µM
MAP kinase-activated protein kinase 3 (Homo sapiens), sequence (Q16644 whole entry, looked up): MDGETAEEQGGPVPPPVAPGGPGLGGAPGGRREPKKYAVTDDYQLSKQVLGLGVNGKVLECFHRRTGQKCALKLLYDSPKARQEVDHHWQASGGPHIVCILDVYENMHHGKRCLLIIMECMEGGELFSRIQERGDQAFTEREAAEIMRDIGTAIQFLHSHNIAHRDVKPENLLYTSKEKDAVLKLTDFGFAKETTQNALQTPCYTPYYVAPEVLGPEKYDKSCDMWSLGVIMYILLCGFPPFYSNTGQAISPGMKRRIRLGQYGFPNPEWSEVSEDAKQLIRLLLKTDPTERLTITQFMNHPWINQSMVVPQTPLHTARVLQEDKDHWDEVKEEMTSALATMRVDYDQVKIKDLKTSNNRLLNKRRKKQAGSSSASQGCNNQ

[17] = biological target: MAP kinase-activated protein kinase 3 (Homo sapiens) (UniProt Q16644); conditions: at 1 µM
[18] = biological target: Serine/threonine-protein kinase MARK1 (Homo sapiens) (UniProt Q9P0L2); conditions: at 0.1 µM
Serine/threonine-protein kinase MARK1 (Homo sapiens), sequence (Q9P0L2 whole entry, looked up): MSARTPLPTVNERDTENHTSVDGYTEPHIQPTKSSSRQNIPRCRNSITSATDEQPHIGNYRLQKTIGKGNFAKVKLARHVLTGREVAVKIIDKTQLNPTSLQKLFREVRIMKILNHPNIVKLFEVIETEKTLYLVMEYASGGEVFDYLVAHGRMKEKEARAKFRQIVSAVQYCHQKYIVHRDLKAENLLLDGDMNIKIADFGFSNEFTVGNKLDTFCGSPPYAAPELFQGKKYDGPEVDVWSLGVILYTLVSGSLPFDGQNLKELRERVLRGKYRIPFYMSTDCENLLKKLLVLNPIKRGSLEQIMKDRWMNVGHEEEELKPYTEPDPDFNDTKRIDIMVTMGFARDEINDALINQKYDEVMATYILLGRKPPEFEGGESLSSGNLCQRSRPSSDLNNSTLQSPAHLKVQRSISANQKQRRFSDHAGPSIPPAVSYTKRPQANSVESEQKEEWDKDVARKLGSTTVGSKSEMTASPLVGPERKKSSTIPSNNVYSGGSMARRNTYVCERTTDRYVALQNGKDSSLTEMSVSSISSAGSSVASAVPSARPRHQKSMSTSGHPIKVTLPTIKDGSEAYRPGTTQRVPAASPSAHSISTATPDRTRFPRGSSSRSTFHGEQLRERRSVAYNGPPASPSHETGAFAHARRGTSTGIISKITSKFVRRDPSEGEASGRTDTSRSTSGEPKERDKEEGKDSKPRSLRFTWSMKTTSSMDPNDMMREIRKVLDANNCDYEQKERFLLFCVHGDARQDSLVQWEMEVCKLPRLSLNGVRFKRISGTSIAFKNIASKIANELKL

[19] = biological target: Serine/threonine-protein kinase MARK1 (Homo sapiens) (UniProt Q9P0L2); conditions: at 1 µM
[20] = biological target: MAP/microtubule affinity-regulating kinase 3 (Homo sapiens) (UniProt P27448); conditions: at 0.1 µM;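 note: mean percent inhibition of MARK3 kinase activity, measured within the GSK PKIS screening panel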

Calcium/calmodulin-dependent protein kinase type II subunit delta (Homo sapiens), sequence (Q13557 whole entry): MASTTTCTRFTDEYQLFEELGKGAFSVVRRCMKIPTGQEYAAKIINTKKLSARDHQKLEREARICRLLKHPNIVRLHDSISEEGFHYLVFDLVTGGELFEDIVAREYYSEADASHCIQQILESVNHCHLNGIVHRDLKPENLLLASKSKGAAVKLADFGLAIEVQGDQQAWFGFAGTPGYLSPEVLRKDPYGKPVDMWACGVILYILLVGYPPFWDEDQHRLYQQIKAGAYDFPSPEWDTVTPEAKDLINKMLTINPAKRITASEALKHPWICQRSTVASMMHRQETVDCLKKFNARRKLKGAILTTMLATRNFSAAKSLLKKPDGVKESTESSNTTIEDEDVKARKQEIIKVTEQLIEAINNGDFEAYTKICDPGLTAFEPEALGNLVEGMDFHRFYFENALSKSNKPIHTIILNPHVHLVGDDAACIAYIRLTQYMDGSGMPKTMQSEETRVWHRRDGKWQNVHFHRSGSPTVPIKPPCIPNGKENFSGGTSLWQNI
Calcium/calmodulin-dependent protein kinase type II subunit alpha (Homo sapiens), sequence (Q9UQM7 whole entry): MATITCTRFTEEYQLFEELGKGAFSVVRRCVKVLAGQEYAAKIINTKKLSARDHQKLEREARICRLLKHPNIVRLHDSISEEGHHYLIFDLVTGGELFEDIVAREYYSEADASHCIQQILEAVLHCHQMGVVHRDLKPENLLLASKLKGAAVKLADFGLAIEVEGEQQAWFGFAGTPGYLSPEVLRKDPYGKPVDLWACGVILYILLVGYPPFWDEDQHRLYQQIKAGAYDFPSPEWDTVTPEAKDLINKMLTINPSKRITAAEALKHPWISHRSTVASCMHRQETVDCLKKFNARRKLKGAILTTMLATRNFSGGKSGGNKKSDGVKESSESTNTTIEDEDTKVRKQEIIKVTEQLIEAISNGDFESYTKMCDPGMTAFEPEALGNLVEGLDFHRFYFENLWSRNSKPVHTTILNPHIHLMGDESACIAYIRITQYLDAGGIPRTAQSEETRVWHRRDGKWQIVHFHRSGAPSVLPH

Compound | inhibition [1] [%] | inhibition [2] [%] | inhibition [3] [%] | inhibition [4] [%] | inhibition [5] [%] | inhibition [6] [%] | inhibition [7] [%] | inhibition [8] [%] | inhibition [9] [%] | inhibition [10] [%] | inhibition [11] [%] | inhibition [12] [%] | inhibition [13] [%] | inhibition [14] [%] | inhibition [15] [%] | inhibition [16] [%] | inhibition [17] [%] | inhibition [18] [%] | inhibition [19] [%] | inhibition [20] [%]
COc1cccc(-n2ncc3c(N/N=C/c4ccncc4)ncnc32)c1 | 6.87 | 4.21 | 12.8 | -0.17 | -1.96 | 3.28 | 5.7 | 2.56 | 4.89 | 4.45 | 4.53 | 2.42 | 1.8 | 2.5 | 1.87 | 3.62 | 4.56 | 4.99 | 9.17 | 5.75
COc1cc(C=NNc2ncnc3c2cnn3Cc2ccccc2)ccc1O | -4.25 | -4.62 | -0.47 | -2.48 | -3.98 | -2.18 | -3.22 | -3.42 | -3.47 | -3.06 | -3.68 | -3.6 | -3.02 | -2.2 | -2.27 | -2.35 | -1.92 | -0.6 | 1.36 | 0.53
CCn1c(-c2nonc2N)nc2c(C#CCN)ncc(OCCCN)c21 | -1.33 | -4.81 | -4.58 | -6 | -5.56 | -3.81 | 0.26 | -1.17 | 0.23 | -2.99 | -3.38 | -0.93 | -0.65 | -0.73 | -0.87 | -1.07 | -0.66 | 4.42 | 11 | 6.58
NS(=O)(=O)c1ccc(N/C=C2\C(=O)Nc3ccc4ncsc4c32)cc1 | 3.49 | 4.43 | 16.3 | -1.62 | -1.06 | 7.84 | 33 | 4.73 | 19.1 | 5.66 | 9.33 | 0.08 | 5.55 | 2.68 | 2.48 | 7.84 | 10.4 | 13.6 | 53.8 | 8.01
